Compound activity deposited in PubChem by National Center for Advancing Translational Sciences (NCATS).
NPSR antagonist: qHTS Assay for Antagonists of the Neuropeptide S Receptor: cAMP Signal Transduction; Potency, µM (highest dose often 38.3 µM), most hits filed as inhibitors; CHO-NPSR cells, cAMP TR-FRET, antagonist mode; 1% of 220,000 active; active means well fitted curve in the direction sought with a large enough effect; inconclusive means small, poorly fitted or top-dose-only effect, or another doubt; inactive means no such curve, though single readings can be large; an effect the other way counts as inactive or inconclusive; further: nearly all actives have a fitted effect of over 50% in size
FBPA coupling cs: qHTS Assay for Inhibitors of Fructose-1,6-bisphosphate Aldolase from Giardia Lamblia: Coupling assay counterscreen. coupling enzyme system counterscreen, AmpLite Red fluorescence. activity change, negative = inhibition, % at 58.2 µM, hits read low. 0.67% of 290,000 active; in the data active means activity change below about -30%
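Activity here indicates interference with the coupling reaction, not aldolase inhibition. Compounds at 57.5 uM final met coupling enzymes for 10 min at RT; substrate and AmpLite Red detection followed, with a 525/598 nm fluorescence read after 20 min.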
ALDH1A1 block: qHTS Assay for Inhibitors of Aldehyde Dehydrogenase 1 (ALDH1A1) | Aldehyde dehydrogenase 1A1 (Homo sapiens), P00352 | Potency, µM (highest dose often 75.3 µM), hits mostly inhibitors | Purified ALDH1A1, NADH fluorescence, propionaldehyde substrate | 7.3% of 220,000 active
Target sequence (P00352 whole entry, looked up): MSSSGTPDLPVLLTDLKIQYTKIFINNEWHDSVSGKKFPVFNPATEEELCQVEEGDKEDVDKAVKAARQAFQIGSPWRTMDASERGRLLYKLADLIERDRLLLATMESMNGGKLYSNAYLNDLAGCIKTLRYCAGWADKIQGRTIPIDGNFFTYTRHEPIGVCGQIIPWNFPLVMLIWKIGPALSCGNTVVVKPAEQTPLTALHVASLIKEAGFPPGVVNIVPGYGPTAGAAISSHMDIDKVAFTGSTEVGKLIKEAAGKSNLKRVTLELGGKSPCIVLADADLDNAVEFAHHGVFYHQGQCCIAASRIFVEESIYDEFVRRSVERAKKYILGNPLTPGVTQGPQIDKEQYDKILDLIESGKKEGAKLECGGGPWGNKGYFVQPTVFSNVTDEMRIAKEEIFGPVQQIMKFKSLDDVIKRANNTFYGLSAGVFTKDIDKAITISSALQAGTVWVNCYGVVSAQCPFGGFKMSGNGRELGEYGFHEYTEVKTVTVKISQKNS
KDM4E inh: qHTS Assay for Inhibitors of Human Jumonji Domain Containing 2E (JMJD2E). Lysine-specific demethylase 4E (Homo sapiens), B2RXH2. Potency, µM (series often up to 57.1 µM), most hits filed as inhibitors. 1.6% of 230,000 active. JMJD2E catalytic domain, FDH-coupled NADH fluorescence (FDH is formaldehyde dehydrogenase); further: nearly all actives have a fitted effect of over 50% in size
GoLoco inh red: qHTS Assay for Inhibitors of RGS12 GoLoco Motif Activity (Red Fluorophore); Guanine nucleotide-binding protein G(i) subunit alpha-1 (Homo sapiens), P63096; Gai1:RGS12 GoLoco peptide FP, rhodamine, 10 min; Potency, µM (series often up to 61.6 µM), most hits filed as inhibitors; 0.44% of 230,000 active; active means well fitted inhibition curve with a large enough effect, not every such curve was filed as active; inactive means no such curve, though single readings can be large or run the other way; further: nearly all actives have a fitted effect of over 30% in size
Sfp inh: qHTS Assay for Inhibitors of Bacillus subtilis Sfp phosphopantetheinyl transferase (PPTase). 3.5% of 310,000 active. Potency, µM, usual class: inhibitors. Biochemical Sfp PPTase activity, qHTS; active means well fitted curve in the direction sought with a large enough effect; inconclusive means small, poorly fitted or top-dose-only effect, or another doubt; inactive means no such curve, though single readings can be large; an effect the other way counts as inactive or inconclusive;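 further: the enzyme is Sfp with the accession as filed and its product quenches rhodamine fluorescence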
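After 15 min at room temperature with compound, 15 nM Sfp received 5 uM rhodamine-CoA plus 12.5 uM BHQ-2-ybbR (50 mM Hepes pH 7.6, 10 mM MgCl2). Rate came from the fluorescence difference over 30 min, ex 525/em 598 nm.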
Hits are given with their value; n = inactive; u = inconclusive; x = no result given; [ ] = another dose, or the depositor's remark. The list is not random: actives were taken first. Their share in the collection is about 8.5%. Unless noted, the call rests on the fitted dose curve; in most records, active means well fitted inhibition curve with a large enough effect (not every such curve was filed as active); inconclusive means small, poorly fitted or top-dose-only effect, or another doubt; inactive means no such curve, though single readings can be large or run the other way.

SMILES	NPSR antagonist	FBPA coupling cs	ALDH1A1 block	KDM4E inh	GoLoco inh red	Sfp inh
CC1CN(c2nc3ccccn3c(=O)c2/C=C(\C#N)S(=O)(=O)c2ccccc2)CC(C)O1 (stereo unspecified)	n	n	12.6µM	n	n	n
O=C(O)CNC(=S)N(Cc1ccccc1Cl)C1CCCCC1	n	n	n	n	n	n
CCCCC(C(=O)NC1CCCC1)N(C(=O)c1snc(C(N)=O)c1N)c1ccc(F)cc1 (stereo unspecified)	x	n	x	x	x	n
COc1ccc(OC)c(CN2CCN(S(=O)(=O)c3ccc(NC(C)=O)cc3)CC2)c1	n	n	n	n	n	56.2µM
CC1(C)CC(=O)C2=C(C1)OC(c1ccncc1)C(C#N)=C2N (stereo unspecified)	n	n	u	n	n	n
COc1cccc(C2NC(=O)NC(O)(C(F)(F)F)C2C(=O)c2cccnc2)c1OC (stereo unspecified)	n	n	11.2µM	n	n	n
CCCc1cc(=O)oc2cc(C)cc(OC(C)C(=O)NCc3ccccn3)c12 (stereo unspecified)	x	x	x	x	x	n
COc1ccc(Nc2cc(=O)n(C3CCCCC3)c(=O)[nH]2)c(OC)c1	n	n	7.1µM	n	n	n
O=c1cc(N2CCc3ccccc3C2)[nH]c(=O)n1-c1ccccc1Cl	n	n	6.31µM	u	n	n
COc1ccc(S(=O)(=O)c2c(C)c(NS(=O)(=O)c3ccccc3)cc(C)c2O)cc1	n	n	8.9µM	n	n	n
COc1ccccc1C1CC(c2cccs2)=NN1C(=O)CCC(=O)O (stereo unspecified)	x	n	x	x	x	n
COCCn1c(C)cc(C(=O)COC(=O)c2ccc3c(c2)NC(=O)CS3)c1C	n	n	n	n	n	u
CC(C)(N)CO[C@H]1C[C@H]2CC[C@@]1(C)C2(C)C	x	x	n[13.5 µM]	x	n[14.2 µM]	x
O=C1C(=O)N(CCS(=O)(=O)c2ccccc2)c2ccc(F)cc21	x	x	x	x	x	n
Cc1ccc(C(=O)c2coc3cc([N+](=O)[O-])c(O)c([N+](=O)[O-])c23)cc1	n	-35	u	n	n	40µM
CC(=O)N1N=C(c2ccc(C)cc2)CC1c1ccco1 (stereo unspecified)	n	n	n	n	n	n
Nc1c(N2CCOCC2)cc(Cl)c2nonc12	n	-38	n	u	n	n
CCOc1ccc(CCNC(=O)Nc2cccc(OC)c2)cc1OCC	x	n	x	x	x	n
O=C1CC(N2CCN(Cc3ccc4c(c3)OCO4)CC2)C(=O)N1c1ccccc1 (stereo unspecified)	u	n	15.8µM	n	n	n
Cn1[nH]c(CSc2ccc(Cl)cc2)cc1=O	n	n	1.8µM	u	n	n
COc1ccc(C(=O)/C=C/C(=O)N(Cc2ccccc2OC)C(C(=O)NC2CCCCC2)c2ccncc2)c(O)c1 (stereo unspecified)	n	n	n	n	n	n
Nc1ncnc2c1ncn2C[C@@H](O)C(=O)O	x	x	n[13.5 µM]	x	n[14.2 µM]	x
Cc1cc[n+](-c2nc3ccccc3nc2C(=C=[N-])C#N)cc1	n	-41	n	n	x	n
Oc1cccc(C(=S)N2CCN(Cc3ccccc3)CC2)c1	n	n	11.2µM	n	n	u
O[C@H](CNc1ccccn1)c1ccccc1	x	x	n[13.5 µM]	x	n[14.2 µM]	x
SMILES	NPSR antagonist	FBPA coupling cs	ALDH1A1 block	KDM4E inh	GoLoco inh red	Sfp inh
c1ccc2oc(SCc3cn4ccccc4n3)nc2c1	n	n	3.2µM	n	n	n
C/C=C/C=C\C(=O)Nc1cccc(C2=NOC3(C2)C[C@@H](C(N)=O)N(C(=O)/C(C)=C/C)C3)c1 (stereo partly specified)	n	n	x	n	n	25µM
COc1ccc(Nc2ccnc3ccccc23)cc1	n	n	n	n	n	n
COc1cc(C2C3CN(C)CC=C3C(C#N)=C(N)C2(C#N)C#N)ccc1OC(C)C (stereo unspecified)	n	n	u	u	n	n
Cc1ccc(-c2nc3ccccc3[nH]2)cc1NC(=O)/C=C/c1ccco1	n	n	13µM	u	n	50µM
C=CCn1c(SCC(=O)NCCOC)nnc1-c1cc2c(s1)CCC(CC)C2 (stereo unspecified)	n	n	u	n	n	n
Cn1c(-c2ccc(=O)[nH]c2)nc2ccccc21	n	-33	u	u	n	18µM
